{
  "source": "PubChem BioAssay (EPA / NIEHS)",
  "key": {"[1]": {"target": "rat Opioid Receptor, Non-selective Sodium (Na+) Binding, Oprm1 (gene 25601) (UniProt P33535)", "sequence (P33535 whole entry, looked up)": "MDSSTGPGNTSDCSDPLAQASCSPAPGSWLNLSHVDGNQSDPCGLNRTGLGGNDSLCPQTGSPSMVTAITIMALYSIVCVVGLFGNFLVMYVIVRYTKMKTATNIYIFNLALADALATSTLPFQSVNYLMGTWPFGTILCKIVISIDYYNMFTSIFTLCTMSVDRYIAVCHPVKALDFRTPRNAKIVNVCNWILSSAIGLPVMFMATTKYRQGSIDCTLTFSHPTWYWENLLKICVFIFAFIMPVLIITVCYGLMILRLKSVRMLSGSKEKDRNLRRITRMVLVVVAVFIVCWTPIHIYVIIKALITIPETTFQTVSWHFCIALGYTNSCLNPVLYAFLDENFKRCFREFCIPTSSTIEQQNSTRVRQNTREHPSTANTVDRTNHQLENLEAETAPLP", "assay": "NVS_GPCR_rOpiate_NonSelectiveNa: NovaScreen (NVS) G Protein-Coupled Receptor Assay for rat Opioid Receptor, Non-selective Sodium (Na+) Binding (AID 2283311)", "procedure,_shortened": "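Filtration radioligand binding on rat forebrain membrane preparations, read 1.5 h after dosing. Single-concentration 25 µM primary screen in duplicate, followed by singleton concentration series to 50 µM max for actives; DMSO baseline.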"}, "NCBI gene 24521": {"tested_on": "NCBI gene 24521", "assay": "NVS_IC_rKATPCh: NovaScreen (NVS) Ion Channel Assay for rat Potassium Channel, ATP-Sensitive (KATPCh) (AID 2283319)", "procedure,_shortened": "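Primary duplicate screen at 25 uM, then singleton concentration series to 50 uM maximum, in a rat cortex membrane radioligand displacement assay. Binding measured by filtration and scintillation 2 h post-dose; DMSO baseline.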"}, "[2]": {"target": "bovine Gamma-Aminobutyric Acid Type A Receptor BDZ, alpha 5 site (GABARa5), GABRA5 (gene 523515) (UniProt Q08E50)", "sequence (Q08E50 whole entry, looked up)": "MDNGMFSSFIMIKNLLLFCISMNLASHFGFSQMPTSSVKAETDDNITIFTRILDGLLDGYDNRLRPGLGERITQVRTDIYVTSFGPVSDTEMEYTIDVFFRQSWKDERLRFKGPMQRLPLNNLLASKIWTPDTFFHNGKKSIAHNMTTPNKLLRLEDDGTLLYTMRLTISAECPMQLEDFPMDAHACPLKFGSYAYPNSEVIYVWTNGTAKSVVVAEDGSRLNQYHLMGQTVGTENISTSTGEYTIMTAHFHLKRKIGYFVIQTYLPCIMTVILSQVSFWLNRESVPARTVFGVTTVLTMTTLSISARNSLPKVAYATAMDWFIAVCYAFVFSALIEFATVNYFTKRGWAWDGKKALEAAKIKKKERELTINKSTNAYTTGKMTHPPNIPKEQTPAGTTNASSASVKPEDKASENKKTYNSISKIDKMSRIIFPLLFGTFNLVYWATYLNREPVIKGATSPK", "assay": "NVS_LGIC_bGABARa5: NovaScreen (NVS) Ligand-Gated Ion Channel Assay for bovine Gamma-Aminobutyric Acid Type A Receptor BDZ, alpha 5 site (GABARa5) (AID 2283323)", "procedure,_shortened": "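Tested first in duplicate at a single 25 uM, with hits re-run in concentration series to a 50 uM maximum. Bovine hippocampal membranes; specific radioligand displacement measured by filter scintillation counting 1 hr post-dose.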"}, "[3]": {"target": "human Neonicotinoid receptor (NNR), CHRNA2 (gene 1135) (UniProt Q15822)", "sequence (Q15822 whole entry, looked up)": "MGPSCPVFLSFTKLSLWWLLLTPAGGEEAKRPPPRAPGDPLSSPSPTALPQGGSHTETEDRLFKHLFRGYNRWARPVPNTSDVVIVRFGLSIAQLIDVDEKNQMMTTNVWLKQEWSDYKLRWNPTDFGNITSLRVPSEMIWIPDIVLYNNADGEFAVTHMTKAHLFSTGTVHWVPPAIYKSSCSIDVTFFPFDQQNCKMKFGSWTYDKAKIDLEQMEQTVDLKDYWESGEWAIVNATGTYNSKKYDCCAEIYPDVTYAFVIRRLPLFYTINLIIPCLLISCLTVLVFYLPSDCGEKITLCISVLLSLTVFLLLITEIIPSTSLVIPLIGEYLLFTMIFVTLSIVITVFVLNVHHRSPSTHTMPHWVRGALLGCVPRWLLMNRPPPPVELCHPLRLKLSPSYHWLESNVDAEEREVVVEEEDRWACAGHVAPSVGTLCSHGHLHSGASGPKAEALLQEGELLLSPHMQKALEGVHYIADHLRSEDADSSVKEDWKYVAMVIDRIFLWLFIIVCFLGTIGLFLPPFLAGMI", "assay": "NVS_LGIC_hNNR_NBungSens: NovaScreen (NVS) Ligand-Gated Ion Channel Assay for human Neonicotinoid receptor (NNR) (AID 2283313)", "procedure,_shortened": "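Compounds first screened in duplicate at 25 uM, then actives re-tested in single-replicate dose series up to 50 uM. Binding measured as displacement of specific radioligand from neuroblastoma membrane receptors after 2 h, scintillation read on filters.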"}, "[4]": {"target": "rat Neonicotinoid receptor (NNR), Chrna7 (gene 25302) (UniProt Q05941)", "sequence (Q05941 whole entry, looked up)": "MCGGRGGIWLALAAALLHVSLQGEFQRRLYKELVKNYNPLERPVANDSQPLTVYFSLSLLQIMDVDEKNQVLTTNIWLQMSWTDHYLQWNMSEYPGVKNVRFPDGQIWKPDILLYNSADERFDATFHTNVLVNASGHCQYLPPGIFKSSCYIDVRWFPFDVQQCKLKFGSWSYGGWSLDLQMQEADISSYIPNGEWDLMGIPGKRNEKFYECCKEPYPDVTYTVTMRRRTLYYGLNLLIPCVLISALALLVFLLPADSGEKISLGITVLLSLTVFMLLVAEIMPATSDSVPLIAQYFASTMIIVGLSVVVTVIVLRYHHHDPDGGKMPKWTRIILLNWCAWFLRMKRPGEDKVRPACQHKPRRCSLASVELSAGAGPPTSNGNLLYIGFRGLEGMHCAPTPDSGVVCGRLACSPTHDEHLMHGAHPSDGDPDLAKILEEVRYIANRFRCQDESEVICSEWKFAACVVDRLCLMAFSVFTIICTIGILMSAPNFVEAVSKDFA", "assay": "NVS_LGIC_rNNR_BungSens: NovaScreen (NVS) Ligand-Gated Ion Channel Assay for rat Neonicotinoid receptor (NNR) (AID 2283315)", "procedure,_shortened": "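Rat cortical membrane preparation incubated 2.5 h with tritiated or iodinated radioligand and test chemical. Bound radioactivity was filtered and counted by scintillation, and displacement was analysed against DMSO.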"}, "[5]": {"target": "Voltage-dependent N-type calcium channel subunit alpha-1B (Rattus norvegicus) (UniProt Q02294)", "assay": "NVS_IC_rCaChN: NovaScreen (NVS) Ion Channel Assay for rat Calcium Channel, Type N (CaChN) (AID 2283317)"}, "[6]": {"target": "rat Glutamate, AMPA Site (AMPA), Gria1 (gene 50592) (UniProt P19490)", "sequence (P19490 whole entry, looked up)": "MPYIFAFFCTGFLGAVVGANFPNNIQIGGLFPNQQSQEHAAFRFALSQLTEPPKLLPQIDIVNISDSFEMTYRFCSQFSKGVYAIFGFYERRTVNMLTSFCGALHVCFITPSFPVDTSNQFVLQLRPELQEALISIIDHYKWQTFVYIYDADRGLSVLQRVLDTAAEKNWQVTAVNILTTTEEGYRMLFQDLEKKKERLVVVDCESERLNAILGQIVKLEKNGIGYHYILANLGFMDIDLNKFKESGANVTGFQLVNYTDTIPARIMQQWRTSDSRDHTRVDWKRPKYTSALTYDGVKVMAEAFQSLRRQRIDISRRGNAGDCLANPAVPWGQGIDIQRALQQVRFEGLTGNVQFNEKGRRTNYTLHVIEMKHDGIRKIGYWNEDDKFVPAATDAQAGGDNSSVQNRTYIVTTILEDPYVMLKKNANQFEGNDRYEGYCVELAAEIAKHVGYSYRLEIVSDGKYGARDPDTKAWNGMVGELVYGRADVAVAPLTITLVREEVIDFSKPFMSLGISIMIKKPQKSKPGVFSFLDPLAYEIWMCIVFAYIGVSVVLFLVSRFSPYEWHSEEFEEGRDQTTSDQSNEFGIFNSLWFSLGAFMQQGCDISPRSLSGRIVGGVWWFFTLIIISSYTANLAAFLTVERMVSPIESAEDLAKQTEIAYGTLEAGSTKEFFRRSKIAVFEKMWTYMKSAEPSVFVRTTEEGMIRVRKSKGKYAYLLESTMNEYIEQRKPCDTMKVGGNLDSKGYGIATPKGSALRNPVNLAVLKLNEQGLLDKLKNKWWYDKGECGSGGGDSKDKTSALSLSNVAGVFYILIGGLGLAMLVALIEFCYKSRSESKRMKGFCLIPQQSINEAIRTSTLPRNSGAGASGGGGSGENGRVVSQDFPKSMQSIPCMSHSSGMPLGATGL", "assay": "NVS_LGIC_rAMPA: NovaScreen (NVS) Ligand-Gated Ion Channel Assay for rat Glutamate, AMPA Site (AMPA) (AID 2283324)", "procedure,_shortened": "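Screening at 25 uM in duplicate preceded concentration series reaching 50 uM for qualifying compounds. Radioligand displacement on rat forebrain membranes, 1 h, filter-based scintillation readout; reduced binding relative to DMSO.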"}, "[7]": {"assay": "NVS_IC_rCaDHPRCh_L: NovaScreen (NVS) Ion Channel Assay for rat Calcium Channel, Type L, Dihydropyridine Site (CaDHPRCh_L) (AID 2283320)", "procedure,_shortened": "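Rat cortex membrane preparation; dihydropyridine-site radioligand displacement read 1 h post-dose by filtration and scintillation. Primary single-point screen 25 uM in duplicate, then concentration series to 50 uM maximum; DMSO as negative control.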"}, "[8]": {"target": "rat Neurokinin-3 Receptor (NK3), Tacr3 (gene 24808) (UniProt P16177)", "sequence (P16177 whole entry, looked up)": "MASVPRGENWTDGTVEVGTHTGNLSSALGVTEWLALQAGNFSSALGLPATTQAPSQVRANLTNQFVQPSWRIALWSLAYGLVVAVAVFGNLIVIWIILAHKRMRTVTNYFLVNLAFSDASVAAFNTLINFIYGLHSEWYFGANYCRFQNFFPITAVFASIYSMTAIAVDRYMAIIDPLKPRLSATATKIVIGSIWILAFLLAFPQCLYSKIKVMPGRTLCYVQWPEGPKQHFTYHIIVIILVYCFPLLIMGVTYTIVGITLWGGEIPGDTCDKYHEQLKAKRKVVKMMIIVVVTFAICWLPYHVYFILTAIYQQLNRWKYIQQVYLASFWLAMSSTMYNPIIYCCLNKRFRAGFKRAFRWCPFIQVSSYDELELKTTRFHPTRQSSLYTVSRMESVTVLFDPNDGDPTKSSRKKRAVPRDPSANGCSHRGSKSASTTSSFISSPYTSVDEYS", "assay": "NVS_GPCR_rNK3: NovaScreen (NVS) G Protein-Coupled Receptor Assay for rat Neurokinin-3 Receptor (NK3) (AID 2283310)", "procedure,_shortened": "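Filter-based radioligand displacement on rat cortex membrane preparations, read by scintillation 2 h post-dose. Chemicals first tested in duplicate at 25 uM; actives followed up in concentration series with a 50 uM maximum.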"}, "[9]": {"target": "rat Vasopressin 1 Receptor (V1), Avpr1a (gene 25107) (UniProt P30560)", "sequence (P30560 whole entry, looked up)": "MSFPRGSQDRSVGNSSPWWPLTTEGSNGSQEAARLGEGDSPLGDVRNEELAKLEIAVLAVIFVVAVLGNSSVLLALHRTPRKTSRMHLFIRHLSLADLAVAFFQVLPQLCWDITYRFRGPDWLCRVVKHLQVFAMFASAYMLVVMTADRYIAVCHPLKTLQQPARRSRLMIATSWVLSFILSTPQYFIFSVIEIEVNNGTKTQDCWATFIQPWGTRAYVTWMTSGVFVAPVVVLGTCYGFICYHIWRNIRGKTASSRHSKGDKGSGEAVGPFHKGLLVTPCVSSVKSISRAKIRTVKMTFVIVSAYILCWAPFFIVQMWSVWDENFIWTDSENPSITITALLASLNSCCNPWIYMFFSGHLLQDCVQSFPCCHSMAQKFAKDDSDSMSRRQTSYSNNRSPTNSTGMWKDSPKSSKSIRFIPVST", "assay": "NVS_GPCR_rV1: NovaScreen (NVS) G Protein-Coupled Receptor Assay for rat Vasopressin 1 Receptor (V1) (AID 2283316)", "procedure,_shortened": "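Concentration-response up to 50 uM for chemicals passing a threshold such as 30% inhibition in an initial duplicate 25 uM screen. Displacement of radioligand from rat liver membranes measured after 1.5 h by filtration and scintillation.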"}, "[10]": {"target": "Sodium channel protein type 1 subunit alpha (Rattus norvegicus) (UniProt P04774)", "assay": "NVS_IC_rNaCh_site2: NovaScreen (NVS) Ion Channel Assay for rat Sodium Channel, Site 2 (NaCh) (AID 2283322);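 note: hit means loss of radioligand binding signal relative to DMSO so AC50 marks displacement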", "procedure,_shortened": "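Initial duplicate single-point testing at 25 uM, followed by concentration-response runs for actives. Binding of radioligand to rat forebrain membranes quantified after 1 h via filter-based radiodetection.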"}, "[11]": {"target": "rat Opioid Receptor, Non-selective Binding, Oprm1 (gene 25601) (UniProt P33535)", "sequence (P33535 whole entry, looked up)": "as the sequence (P33535 whole entry, looked up) above", "assay": "NVS_GPCR_rOpiate_NonSelective: NovaScreen (NVS) G Protein-Coupled Receptor Assay for rat Opioid Receptor, Non-selective Binding (AID 2283318)", "procedure,_shortened": "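Filter-based radioligand displacement using rat forebrain membrane preparations, measured 1.5 h post-dosing. Single-concentration duplicate screen at 25 uM, follow-up in concentration series; activity taken as signal loss relative to DMSO.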"}},
  "note": "Records with an inconclusive call do not appear. Calls of active or inactive are those of the source. Rule for the calls: active = hit-call score of the fitted dose curve at least 0.9, where 1 is the maximum; inconclusive = response in the unintended direction; inactive = score below 0.9.",
  "data": [
    {"smiles": "CCOP(=S)(OCC)Oc1ccc([N+](=O)[O-])cc1", "values": [
      {"measurement": "outcome", "setting": "[1]", "result": "inactive"}
    ]},
    {"smiles": "Nc1nc(N)nc(NC2CC2)n1", "values": [
      {"measurement": "outcome", "setting": "NCBI gene 24521", "result": "inactive"}
    ]},
    {"smiles": "CNC(=O)ON=C(SC)C(=O)N(C)C", "values": [
      {"measurement": "outcome", "setting": "NCBI gene 24521", "result": "inactive"}
    ]},
    {"smiles": "O=[N+]([O-])c1cc(C(F)(F)F)c(Cl)c([N+](=O)[O-])c1Nc1ncc(C(F)(F)F)cc1Cl", "values": [
      {"measurement": "outcome", "setting": "[2]", "result": "inactive"}
    ]},
    {"smiles": "CCCSP(=O)(OCC)SCCC", "values": [
      {"measurement": "outcome", "setting": "[1]", "result": "inactive"}
    ]},
    {"smiles": "CC(=NC#N)N(C)Cc1ccc(Cl)nc1", "values": [
      {"measurement": "AC50", "setting": "[3]", "result": "4.61 µM (active)"},
      {"measurement": "AC50", "setting": "[4]", "result": "8.03 µM (active)"}
    ]},
    {"smiles": "COP(=O)(OC)C(O)C(Cl)(Cl)Cl", "note": "(stereo not drawn)", "values": [
      {"measurement": "outcome", "setting": "[5]", "result": "inactive"}
    ]},
    {"smiles": "CN(C)[C@@H]1C(=O)C(C(N)=O)=C(O)[C@@]2(O)C(=O)C3=C(O)c4c(O)cccc4[C@@](C)(O)[C@H]3[C@H](O)[C@@H]12", "values": [
      {"measurement": "outcome", "setting": "[6]", "result": "inactive"}
    ]},
    {"smiles": "CN1COCN(Cc2cnc(Cl)s2)C1=N[N+](=O)[O-]", "values": [
      {"measurement": "outcome", "setting": "[7]", "result": "inactive"}
    ]},
    {"smiles": "CN(C)C(=O)Nc1cccc(C(F)(F)F)c1", "values": [
      {"measurement": "outcome", "setting": "[8]", "result": "inactive"},
      {"measurement": "AC50", "setting": "NCBI gene 24521", "result": "10.9 µM (active)"}
    ]},
    {"smiles": "CSc1nnc(C(C)(C)C)c(=O)n1N", "values": [
      {"measurement": "outcome", "setting": "[3]", "result": "inactive"},
      {"measurement": "outcome", "setting": "NCBI gene 24521", "result": "inactive"}
    ]},
    {"smiles": "CON=C(C(=O)OC)c1ccccc1CON=C(C)c1cccc(C(F)(F)F)c1", "values": [
      {"measurement": "AC50", "setting": "[9]", "result": "11.1 µM (active)"},
      {"measurement": "outcome", "setting": "[6]", "result": "inactive"}
    ]},
    {"smiles": "CC(C1CC1)C(O)(Cn1cncn1)c1ccc(Cl)cc1", "note": "(stereo not drawn)", "values": [
      {"measurement": "outcome", "setting": "[10]", "result": "inactive"}
    ]},
    {"smiles": "CCCCOC(=O)c1ccccc1C(=O)O", "values": [
      {"measurement": "outcome", "setting": "[5]", "result": "inactive"},
      {"measurement": "outcome", "setting": "[2]", "result": "inactive"}
    ]},
    {"smiles": "CSc1nc(NC(C)C)nc(NC(C)C)n1", "values": [
      {"measurement": "AC50", "setting": "[10]", "result": "11.9 µM (active)"}
    ]},
    {"smiles": "CCOC(=O)CC(SP(=O)(OC)OC)C(=O)OCC", "note": "(stereo not drawn)", "values": [
      {"measurement": "outcome", "setting": "[11]", "result": "inactive"}
    ]},
    {"smiles": "C[N+]1(C)CCCCC1", "values": [
      {"measurement": "AC50", "setting": "[3]", "result": "11.2 µM (active)"},
      {"measurement": "AC50", "setting": "[4]", "result": "6.52 µM (active)"}
    ]}
  ]
}
